Compound activity (PubChem BioAssay)
Compounds with a hit are over-represented: about 2.8% of the library has one in this group of screens.
PI5P4K alpha inh – qHTS for Inhibitors of phosphatidylinositol 5-phosphate 4-kinase (PI5P4K) | Phosphatidylinositol 5-phosphate 4-kinase type-2 alpha (Homo sapiens), P48426 | PI5P4Kalpha enzyme, ADP-Glo luminescence, 60 min; active compounds read low | max response, % | 330,000 tested, 1.2% active | AID 652105, 2013; active = max response of -50% or lower; inconclusive = between -30% and -50%; inactive = -30% or higher; also: value at the top dose of about 77 µM
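Single end-point luminescence (ADP-Glo) quantified ADP from PI5P4Kalpha turnover; ATP 5 microM final, 1 h at RT, 0.1% CHAPS and 0.28 mM EGTA in HEPES pH 7.4.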
POLB inh – qHTS Assay for Inhibitors of DNA Polymerase Beta | P06746 | Pol beta primer extension/strand displacement, fluorescence kinetic | Potency, µM (series often up to 114 µM), most hits filed as inhibitors | 340,000 tested, 1.3% active | AID 485314, 2010
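Pol beta (10 nM) was preincubated with compound for 15 min at room temperature. The reaction was then started with 50 nM substrate and read immediately and after a further 10 min at room temperature.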
Pol iota inh – qHTS for Inhibitors of Polymerase Iota; DNA polymerase iota (Homo sapiens), Q9UNA4; Pol iota fluorescent replication assay, 10 min; Potency, µM (top dose mostly 115 µM), hits mostly inhibitors; 390,000 tested, 1% active
Target sequence (Q9UNA4 whole entry, looked up): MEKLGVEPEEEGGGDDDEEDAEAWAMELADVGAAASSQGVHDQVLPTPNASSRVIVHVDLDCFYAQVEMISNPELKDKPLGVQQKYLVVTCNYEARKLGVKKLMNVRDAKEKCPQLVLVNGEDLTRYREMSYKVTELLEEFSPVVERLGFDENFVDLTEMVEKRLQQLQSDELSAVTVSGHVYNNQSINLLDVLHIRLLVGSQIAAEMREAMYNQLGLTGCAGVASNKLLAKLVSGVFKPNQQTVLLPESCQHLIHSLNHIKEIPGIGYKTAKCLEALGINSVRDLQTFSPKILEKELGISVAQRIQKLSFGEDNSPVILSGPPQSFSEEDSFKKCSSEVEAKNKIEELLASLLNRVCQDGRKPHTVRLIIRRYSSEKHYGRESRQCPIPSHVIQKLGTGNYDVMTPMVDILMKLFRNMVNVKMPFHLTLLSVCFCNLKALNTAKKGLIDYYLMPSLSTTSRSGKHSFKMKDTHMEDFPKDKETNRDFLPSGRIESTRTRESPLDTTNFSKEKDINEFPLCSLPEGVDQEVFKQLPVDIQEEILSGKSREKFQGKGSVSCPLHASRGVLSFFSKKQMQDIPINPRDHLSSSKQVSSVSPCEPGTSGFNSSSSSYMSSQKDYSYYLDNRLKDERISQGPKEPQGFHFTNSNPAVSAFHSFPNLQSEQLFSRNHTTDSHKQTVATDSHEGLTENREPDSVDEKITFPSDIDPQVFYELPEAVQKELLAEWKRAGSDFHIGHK
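Fluorescent replication assay read twice, at 0 min and 10 min after adding 50 nM (final) substrate. Enzyme (10 nM) and compounds were first incubated 15 min at room temperature; enzyme-free buffer wells were negative controls.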
Pol kappa inh-1 – qHTS for Inhibitors of Polymerase Kappa; DNA polymerase kappa (Homo sapiens), Q9UBT6; purified Pol kappa, fluorescent DNA synthesis assay, 10 min; Potency, µM (highest dose often 107 µM), actives largely listed as inhibitors; 400,000 tested, 0.53% active; AID 588579, 2011
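Here, compound and 10 nM enzyme are combined for 15 min at room temperature; adding 50 nM substrate (final) starts DNA synthesis, tracked by fluorescence at 0 and 10 min against buffer-only wells.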
Pol eta inh-1 – qHTS for Inhibitors of Polymerase Eta; DNA polymerase eta (Homo sapiens), Q9Y253; recombinant Pol eta, fluorescent DNA replication assay; Potency, µM (series often up to 114 µM), hits mostly inhibitors; 390,000 tested, 1.2% active; AID 588591, 2011
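Pol eta (10 nM) was preincubated with compounds for 15 min at room temperature, after which fluorescent replication substrate (50 nM final) was added to start the reaction. Fluorescence was read kinetically at 0 and 10 min.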
WRN inhibitor – qHTS for Inhibitors of WRN Helicase; Bifunctional 3'-5' exonuclease/ATP-dependent helicase WRN (Homo sapiens), Q14191; WRN helicase unwinding, fluorescent forked duplex, kinetic; Potency, µM (doses to about 114 µM), usual class: inhibitors; 360,000 tested, 0.46% active; also: nearly all actives have a fitted effect of over 55% in size
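Screening of the MLSMR collection measured strand separation of a quenched forked DNA duplex (100 nM) by 20 nM WRN with 2 mM ATP, all final. Compounds were preincubated with enzyme 15 min at room temperature.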
TbPGK inh – qHTS for inhibitors of Phosphogylcerate Kinase: Hit Validation Screen; shares compounds with Pol kappa inh-1; TbPGK coupled GAPDH assay, Kinase-Glo luminescence; Potency, µM (titrated, usually from 57.5 µM), hits mostly inhibitors; 500 tested, 79% active; AID 686980, 2013; also: nearly all actives have a fitted effect of over 65% in size
Pol iota confirm – qHTS for Inhibitors of Polymerase Iota: Confirmatory Assay for Cherry-picked Compounds. shares compounds with Pol kappa inh-1. Pol iota primer extension, TAMRA/BHQ fluorescence. Potency, µM, actives largely listed as inhibitors. 1,500 tested, 77% active. AID 720496, 2013
GALK confirm – Confirmation Assay for Inhibitors of Human Galactokinase (GALK); shares compounds with Pol eta inh-1; purified GALK, Kinase-Glo ATP depletion luminescence; Potency, µM (titrated, usually from 115 µM), actives largely listed as inhibitors; 150 tested, 70% active
GALK redox cs – Confirmatory Assay for Inhibitors of Human Galactokinase (GALK): Phenol-HRP redox assay counterscreen; Potency, µM (titrated, usually from 115 µM), actives largely listed as inhibitors; 150 tested, 40% active; shares compounds with Pol eta inh-1; Phenol red-HRP H2O2 redox cycling, absorbance 600 nm; AID 2035, 2009
HEK293 viability – Secondary Assay for Inhibitors of Human Galactokinase (GALK): HEK-293 Cell Viability Assay | shares compounds with Pol eta inh-1 | Potency, µM (top dose mostly 46.1 µM), actives largely listed as inhibitors | 170 tested, 10% active | HEK-293 viability, ATP luminescence (CellTiter-Glo), 24/48 h
Pol kappa inh-2 – qHTS for Inhibitors of Polymerase Kappa: Confirmatory Assay for Cherry-picked Compounds | 920 tested, 76% active | shares compounds with Pol eta inh-1 | purified Pol-kappa, fluorescent strand-displacement substrate | Potency, µM, usual class: inhibitors
Pol eta inh-2 – qHTS for Inhibitors of Polymerase Eta: Confirmatory Assay for Cherry-picked Compounds; AID 720502, 2013; Pol eta primer extension, TAMRA/BHQ fluorescence, 10 min; 2,600 tested, 64% active; Potency, µM, hits mostly inhibitors; shares compounds with Pol eta inh-1
Hits are given with their value; [ ] = another dose, or the depositor's remark. Unless noted, calls follow the shape of the dose curve; as a rule, active = well fitted curve in the direction sought with a large enough effect; inconclusive = small, poorly fitted or top-dose-only effect, or another doubt; inactive = no such curve, though single readings can be large; an effect the other way counts as inactive or inconclusive.

Screening COc1cc2c(oc(=O)c3cc(C)cc(OC)c32)c2c(C3OC(C)C(O)C(C)(O)C3O)ccc(O)c12 (stereo not given) returned PI5P4K alpha inh inactive, Pol iota inh 14.1µM, Pol kappa inh-1 39.8µM, Pol eta inh-1 3.98µM, WRN inhibitor inconclusive, Pol iota confirm 29.9 and Pol eta inh-2 21.3.
CCN(CC)c1ccc2nc3ccc(N)cc3[n+](-c3ccccc3)c2c1 was read as PI5P4K alpha inh inconclusive, Pol iota inh 79.4µM, Pol kappa inh-1 22.4µM, Pol eta inh-1 inconclusive, WRN inhibitor 4.74µM, TbPGK inh 13µM, Pol iota confirm 18.9, Pol kappa inh-2 47.4 and Pol eta inh-2 75.7.
COC(CNC(=O)C1CCN(S(=O)(=O)c2ccc3nc4c(c(C(=O)O)c3c2)CC(C)CC4)CC1)OC (stereo not given) was read as PI5P4K alpha inh inactive, POLB inh inactive, Pol iota inh inconclusive, Pol kappa inh-1 inconclusive, Pol eta inh-1 14.1µM, WRN inhibitor inactive[11.6 µM], Pol iota confirm 21.2 and Pol eta inh-2 5.36.
COc1ccc(N2Cc3cccc(C(=O)Nc4ccc(C)cc4)c3C2=O)cc1 was read as POLB inh 12.6µM, Pol iota inh 79.4µM, Pol kappa inh-1 inconclusive, Pol iota confirm inconclusive, Pol kappa inh-2 37.7 and Pol eta inh-2 inconclusive.
c1ccn2cc(-c3ccc4c(c3)OCCO4)nc2c1 was read as PI5P4K alpha inh inactive, POLB inh inactive, Pol iota inh inconclusive, Pol kappa inh-1 inactive, Pol eta inh-1 inactive, WRN inhibitor inactive and TbPGK inh inconclusive.
For Cc1ccc(C(=O)Oc2coc(CSc3nnc(NC(=O)C4CC4)s3)cc2=O)cc1 the results were PI5P4K alpha inh inactive, POLB inh inactive, Pol iota inh inconclusive, Pol kappa inh-1 inactive, Pol eta inh-1 inconclusive and WRN inhibitor inactive.
For COc1ccccc1Cn1c(CNS(=O)(=O)c2cccc([N+](=O)[O-])c2)nc2cccnc21 the results were POLB inh inactive, Pol iota inh inactive, Pol kappa inh-1 inactive and Pol eta inh-1 inactive.
For COc1ccc(N2Cc3cccc(C(=O)Nc4ccc(C(C)C)cc4)c3C2=O)cc1 the results were POLB inh 11.2µM, Pol iota inh 56.2µM, Pol kappa inh-1 inconclusive, Pol iota confirm inconclusive, Pol kappa inh-2 29.9 and Pol eta inh-2 inconclusive.
`CC(=O)c1ccc(NC(=O)c2cc(=O)[nH]c3ccccc23)cc1` gave PI5P4K alpha inh inactive, POLB inh inactive, Pol iota inh inactive, Pol kappa inh-1 inactive, Pol eta inh-1 inactive and WRN inhibitor inactive.
`CCN(CC)c1ccc(/C=C(\C#N)C(=O)c2ccc(Br)cc2)cc1` gave PI5P4K alpha inh inactive, POLB inh 39.8µM, Pol iota inh inconclusive, Pol kappa inh-1 22.4µM, Pol eta inh-1 inconclusive, WRN inhibitor 28.2µM, Pol iota confirm 67, Pol kappa inh-2 67 and Pol eta inh-2 42.6.
Screening COc1ccc(CCNC(=O)C(=O)Nc2ccc(C)cc2)cc1OC returned POLB inh inactive, Pol iota inh inconclusive, Pol kappa inh-1 inactive and Pol eta inh-1 inactive.
CCC(Sc1nc2ccsc2c(=O)n1Cc1ccc(C(=O)O)cc1)C(=O)Nc1cc(Cl)ccc1C (stereo not given) was read as PI5P4K alpha inh inactive, Pol eta inh-1 inconclusive, WRN inhibitor inactive, Pol iota confirm 67 and Pol kappa inh-2 67.
CN(C)c1cc(Cl)c2nonc2c1N was read as PI5P4K alpha inh inactive, POLB inh inactive, Pol iota inh 10µM, Pol kappa inh-1 inactive, Pol eta inh-1 79.4µM, WRN inhibitor inactive[11.6 µM], Pol iota confirm 75.2, GALK confirm 21.1µM, GALK redox cs 11.9µM, HEK293 viability inactive and Pol eta inh-2 75.7.
For CC(C)C[C@H](NC(=O)[C@@H]1CCC(=O)N1)C(=O)N[C@@H](Cc1ccc(O)cc1)C(=O)N[C@@H](CCC(=O)O)C(=O)N[C@@H](CC(N)=O)C(=O)N[C@@H](CCCCN)C(=O)N1CCC[C@H]1C(=O)N[C@@H](CCCN=C(N)N)C(=O)N[C@@H](CCCN=C(N)N)C(=O)N1CCC[C@H]1C(=O)N[C@@H](Cc1ccc(O)cc1)C(=O)O the results were Pol kappa inh-1 inactive.
Screening Cc1cccc(C)c1NC(=O)Cn1c(=O)n(CCCS(=O)(=O)C2CCCCC2)c(=O)c2ccccc21 returned POLB inh inactive, Pol iota inh inactive, Pol kappa inh-1 inactive and Pol eta inh-1 inactive.
`O=C1C=CC(=O)N1c1ccc(Nc2ccccc2)cc1` gave PI5P4K alpha inh inconclusive, Pol iota inh inactive, Pol kappa inh-1 inactive, Pol eta inh-1 inactive and WRN inhibitor inconclusive.
For COc1cc(Cl)c(C)cc1NC(=O)Cn1cc(S(=O)(=O)N2CCC(C)CC2)c2ccccc2c1=O the results were POLB inh inactive, Pol iota inh inactive, Pol kappa inh-1 inactive and Pol eta inh-1 inactive.
